Bioassay records (PubChem BioAssay)
In the library only some 17% were active in any assay of this set; here they are far more common.
TDP1 block: qHTS Assay for Inhibitors of Tyrosyl-DNA Phosphodiesterase (TDP1); Tyrosyl-DNA phosphodiesterase 1 (Homo sapiens), Q9NUW8; recombinant TDP1, AlphaScreen DNA substrate cleavage; 350,000 compounds, 0.28% hits; AID 485290, 2010; Potency, µM (titrated, usually from 130 µM), most hits filed as inhibitors; note: nearly all actives have a fitted effect of over 40% in size
Target sequence (Q9NUW8 whole entry, looked up): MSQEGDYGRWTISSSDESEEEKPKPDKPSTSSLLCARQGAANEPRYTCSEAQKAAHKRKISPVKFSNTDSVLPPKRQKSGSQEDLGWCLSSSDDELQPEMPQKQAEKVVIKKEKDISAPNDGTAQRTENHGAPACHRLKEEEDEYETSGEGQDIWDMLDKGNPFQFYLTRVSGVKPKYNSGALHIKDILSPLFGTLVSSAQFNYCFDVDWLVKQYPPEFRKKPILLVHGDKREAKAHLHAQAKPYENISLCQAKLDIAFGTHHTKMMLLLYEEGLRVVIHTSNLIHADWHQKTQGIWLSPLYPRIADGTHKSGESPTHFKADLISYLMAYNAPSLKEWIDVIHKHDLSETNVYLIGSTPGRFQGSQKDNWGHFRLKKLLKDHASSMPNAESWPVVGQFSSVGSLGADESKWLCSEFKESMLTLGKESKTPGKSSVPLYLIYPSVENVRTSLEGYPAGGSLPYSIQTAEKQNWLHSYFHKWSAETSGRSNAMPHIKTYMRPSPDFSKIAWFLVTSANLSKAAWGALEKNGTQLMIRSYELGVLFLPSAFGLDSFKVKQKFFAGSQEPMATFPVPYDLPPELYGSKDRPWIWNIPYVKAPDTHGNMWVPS
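E. coli-derived human Tdp1, 1 nM final. Cpd preinc 15 min RT; substrate 15 nM final, 5 min RT; AS bead mix 10 ug/ml final, 10 min RT. Signal loss = tyrosine-FITC cleavage. No-enzyme wells = max signal.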
DT40 TDP1 CPT: qHTS for Inhibitors of human tyrosyl-DNA phosphodiesterase 1 (TDP1): qHTS in cells in presence of CPT | chicken DT40 Tdp1-/-;hTDP1 cells + 20 nM CPT, ATP luminescence, 48 h | Potency, µM (titrated, usually from 46.2 µM), hits mostly inhibitors | 420,000 compounds, 12% hits; note: nearly all actives have a fitted effect of over 55% in size
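Chicken DT40 Tdp1-/- cells complemented with human TDP1, 400 cells/well, exposed to compounds plus 20 nM camptothecin for at least 48 h at 37 C; viability read as ATP content by CellTiter-Glo luminescence.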
ClpP mod: qHTS Assay for Activators of ClpP; purified B. subtilis ClpP, FRET peptide cleavage, 20 min; ATP-dependent Clp protease proteolytic subunit (Bacillus subtilis (strain 168)), P80244; Potency, µM (series often up to 57.5 µM); 340,000 compounds, 1.9% hits; active = well fitted falling curve with a large enough effect; inconclusive = small, poorly fitted or top-dose-only effect; inactive = no such curve, though single readings can be large or run the other way; note: the source files actives as falling curves though it sought activators and does not explain the sign; nearly all actives have a fitted effect of over 65% in size
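Purified B. subtilis ClpP, 10 microg/mL final in Tris/HCl pH8 with KCl, BSA, glycerol and Tween-20, cleaved an Abz/nitrotyrosine-quenched decapeptide. Fluorescence (ex 320, em 430) was read at 0 and 20 min at room temperature. Delta was normalized to 5.8 microM ADEP and DMSO/no-enzyme controls.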
DT40 TDP1 no CPT: qHTS for Inhibitors of human tyrosyl-DNA phosphodiesterase 1 (TDP1): qHTS in cells in absence of CPT. 420,000 compounds, 15% hits. DT40 Tdp1-/- hTDP1 cells, no CPT, ATP luminescence, 48 h. Potency, µM (top dose mostly 46.2 µM), hits mostly inhibitors. AID 686978, 2013; note: nearly all actives have a fitted effect of over 55% in size
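Cells were dispensed at 400 per well, compounds added by pin tool, plates incubated ≥48 hr at 37 °C, then CellTiter-Glo added for 30 min at room temperature before luminescence reading. Line: DT40 Tdp1-/- complemented with hTDP1; camptothecin omitted.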
Large screens that a line does not name were inactive. Unless noted, calls come from the whole dose curve; as a rule, active = well fitted curve in the direction sought with a large enough effect; inconclusive = small, poorly fitted or top-dose-only effect, or another doubt; inactive = no such curve, though single readings can be large; an effect the other way counts as inactive or inconclusive.

CC(Oc1cccc(F)c1)c1ccnc2nc(/N=C/N(C)C)nn12 (stereo unspecified)	DT40 TDP1 CPT inconclusive, DT40 TDP1 no CPT inconclusive (no result: ClpP mod)
O=C(NCc1ccccc1)C1Nc2ccc(OC(F)(F)F)cc2C2C=CCC12 (stereo unspecified)	DT40 TDP1 CPT 23µM, DT40 TDP1 no CPT inconclusive (no result: TDP1 block)
COC(=O)C[C@H]1CC[C@@H](NS(=O)(=O)c2ccc(C)cc2)[C@@H](CO)O1	none (no result: TDP1 block)
COc1cc(C(=O)OCC2CC(c3ccccc3)=NO2)cc(OC)c1OC (stereo unspecified)	DT40 TDP1 no CPT inconclusive (no result: ClpP mod)
Cc1[nH]c2ccccc2c1-c1nc2ccccc2[nH]1	DT40 TDP1 CPT inconclusive, ClpP mod 16µM, DT40 TDP1 no CPT inconclusive
COCCN1C(=O)N[C@@H](c2ccco2)C(C(=O)OC)=C1C	none
O=C(NCCN1CCN(c2cccc(Cl)c2)CC1)Nc1ccccc1	DT40 TDP1 CPT inconclusive, DT40 TDP1 no CPT 15µM
COc1ccc(C(=O)N2CCN(c3ccc(NC(=O)Cc4ccccc4)cc3)CC2)cc1	DT40 TDP1 CPT inconclusive, DT40 TDP1 no CPT inconclusive
COc1ccc(Br)cc1S(=O)(=O)Nc1cc(-c2cn3ccccc3n2)ccc1C	DT40 TDP1 CPT inconclusive, ClpP mod 18µM, DT40 TDP1 no CPT 13µM
Cc1ccc(-c2n[nH]c(=O)c3ccccc23)cc1S(=O)(=O)N(C)C	DT40 TDP1 CPT inconclusive, DT40 TDP1 no CPT inconclusive
COc1ccc(CC(=O)NCc2ccc3c(c2)CCN3C(=O)c2ccccc2)cc1OC	none
CC(C)(C)n1nnnc1C(c1ccncc1)N(Cc1ccccc1)Cc1ccco1 (stereo unspecified)	DT40 TDP1 CPT inconclusive, DT40 TDP1 no CPT 23µM
CC(C)(C)OC(=O)N1CCC(c2c(C(=O)NCc3cccc(Cl)c3)cnn2-c2ccc(F)cc2)CC1	DT40 TDP1 CPT inconclusive, DT40 TDP1 no CPT 13µM
Cc1ccc(-n2c(C)cc(C(=O)CSc3nnnn3C)c2C)cc1	DT40 TDP1 CPT 18µM, DT40 TDP1 no CPT 21µM
CCn1c(SCC(=O)Nc2oc(C)c3c(C)n[nH]c(=O)c23)nnc1-c1ccco1	none (no result: TDP1 block)
CCc1c(C)c2ccc(OC(C)C(=O)NC(Cc3c[nH]c4ccc(O)cc34)C(=O)O)c(C)c2oc1=O (stereo unspecified)	none (no result: TDP1 block)
CC(C(=O)Nc1cccc(S(=O)(=O)N2CCOCC2)c1)N1CCN(c2ccc(F)cc2)CC1 (stereo unspecified)	DT40 TDP1 no CPT inconclusive (no result: ClpP mod)
COc1ccc(/C=C/C(=O)NC(=S)NNC(=O)c2ccco2)cc1OC	DT40 TDP1 CPT inconclusive, DT40 TDP1 no CPT 23µM
CC(=O)c1nnn(-c2nc(N)nc(N(c3ccccc3)c3ccccc3)n2)c1C	DT40 TDP1 CPT 29µM, DT40 TDP1 no CPT 15µM
CC(C)CN1CCC(=O)N([C@H](COc2ccccc2)c2ccccc2)CC1	DT40 TDP1 CPT inconclusive, DT40 TDP1 no CPT 22.4µM (no result: TDP1 block)
Cc1ccc(NC(=O)c2ccc(CSc3ccccn3)cc2)c(O)c1	DT40 TDP1 no CPT inconclusive
Cc1ccc(COc2ccc3oc(-c4ccccc4)c(C(=O)O)c3c2)cc1	none
CC(C)[C@@H]1Cc2[nH][nH]c(=O)c2[C@H](C)O1	none (no result: TDP1 block)
Cc1cc2nc3c(c(C(F)(F)F)n2n1)CCCC3	none
COc1c([N+](=O)[O-])ccc(N)c1N	none (no result: TDP1 block)
COCCn1c(Cc2ccccc2)nnc1SCC(=O)Nc1oc(C)c2c(C)n[nH]c(=O)c12	none
O=C(COc1ccccc1)Nc1nc2cc3c(cc2s1)OCCO3	none
Cc1cccc2c1-c1sc(C(=O)Nc3ccccc3N3CCN(C)CC3)cc1CO2	DT40 TDP1 CPT 18µM, DT40 TDP1 no CPT 18µM (no result: ClpP mod)
COc1ccccc1NC(=O)C1=C(C)Nc2nc(SCc3ccccc3)nn2C1c1cccc(O)c1 (stereo unspecified)	DT40 TDP1 CPT inconclusive, DT40 TDP1 no CPT 23µM
Cc1cccc(-c2cnc(C(O)c3ccc(-c4ccccc4)cc3)[nH]2)c1 (stereo unspecified)	DT40 TDP1 CPT 23.1µM, DT40 TDP1 no CPT 23.1µM (no result: TDP1 block)
Cc1ccc(-n2nnnc2CNC(=O)c2ccc([N+](=O)[O-])o2)cc1C	DT40 TDP1 CPT 13µM, DT40 TDP1 no CPT 7.3µM (no result: TDP1 block)
O=C(Nc1cccc(Cl)c1)OCCOCCOC(=O)Nc1cccc(Cl)c1	DT40 TDP1 CPT inconclusive, DT40 TDP1 no CPT 16.4µM (no result: TDP1 block, ClpP mod)
O=C(Nc1cccnc1)Nc1cc(Cl)cc(Cl)c1	DT40 TDP1 CPT 10µM, DT40 TDP1 no CPT 23µM
CCOc1ccc(Sc2cc(C(=O)NCCCOC)c3ccccc3n2)cc1	DT40 TDP1 CPT 21µM, DT40 TDP1 no CPT 16µM
COc1ccc(S(=O)(=O)N2CCOCC2)cc1NC(=O)C1CCN(S(=O)(=O)c2ccc(Cl)cc2)CC1	none (no result: TDP1 block)
Cc1ccc2nc(NCCCO)nc(-c3ccccc3)c2c1	DT40 TDP1 CPT 13µM, DT40 TDP1 no CPT 11.6µM
CN1CCN(S(=O)(=O)c2ccc3[nH]c(=O)oc3c2)CC1	none
O=C(CN1C(=O)CCSc2ccccc21)Nc1ccc(C(F)(F)F)cc1	none (no result: DT40 TDP1 CPT, DT40 TDP1 no CPT)
